Tb PFK inh-1 – inhibitors of T. brucei phosphofructokinase; Potency, µM (highest dose often 57.5 µM), usual class: inhibitors; AID 485367; T. brucei PFK, ADP-Glo luminescence; hit rate 0.17% among 330,000; further: nearly all actives have a fitted effect of over 60% in size
Target sequence (O15648 whole entry, looked up): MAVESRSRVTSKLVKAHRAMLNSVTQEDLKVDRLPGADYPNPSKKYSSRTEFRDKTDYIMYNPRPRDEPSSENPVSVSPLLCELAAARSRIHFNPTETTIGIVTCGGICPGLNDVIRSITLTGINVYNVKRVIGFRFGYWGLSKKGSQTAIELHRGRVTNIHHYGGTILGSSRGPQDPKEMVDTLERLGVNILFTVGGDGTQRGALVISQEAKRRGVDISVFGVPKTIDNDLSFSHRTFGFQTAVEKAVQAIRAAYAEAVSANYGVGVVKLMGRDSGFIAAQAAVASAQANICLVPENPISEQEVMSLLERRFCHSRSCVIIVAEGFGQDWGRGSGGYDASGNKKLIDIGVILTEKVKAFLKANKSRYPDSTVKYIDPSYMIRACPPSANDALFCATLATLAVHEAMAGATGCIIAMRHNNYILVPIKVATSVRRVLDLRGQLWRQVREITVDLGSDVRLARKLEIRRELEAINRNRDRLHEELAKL
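PFK 1.25 nM, F6P 0.5 mM, ATP 0.1 mM, 0.1 M TEA pH 8.0, 5 mM MgCl2, 0.01% Tween20, 0.1% BSA; 45 min RT. ADP-Glo readout. qHTS titration up to 57 uM; curves fitted, compounds curve-classed.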
VDR inh – blocks the human vitamin D receptor. hit rate 0.93% among 400,000. Potency, µM, most hits filed as inhibitors. VDR-SRC2-3 peptide fluorescence polarization, 2 h. P11473
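Reagent solutions, kept cold and dark, are dispensed first; compounds are then pinned in at 23 nl, plates briefly spun, and incubated 2 h at ambient temperature. Inhibition of VDR–SRC2-3 peptide binding is read by fluorescence polarization.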
GLS inhibitor – inhibitors of human glutaminase (GLS) | O94925 | GLS enzymatic activity, qHTS titration | Potency, µM (doses to about 45.5 µM), hits mostly inhibitors | hit rate 0.21% among 410,000 | AID 624170
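hKGA in 45 mM KH2PO4 (pH 8.2), 0.02% Tween-20 with compound, then 1mM L-Glutamine (stock as added) plus glutamate oxidase/HRP/Amplex red coupling mix. Fluorescence read initially and after 30 min at RT; signal change reflects glutamate formation.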
Pin1 inhibitor – inhibitors of human Pin1; Pin1 FP peptide displacement, HiFluor488, 10 min; Potency, µM (doses to about 115 µM), hits mostly inhibitors; hit rate 0.009% among 390,000; active means well fitted inhibition curve with a large enough effect in the polarisation, with a control signal flat, not every such curve was filed as active; inconclusive means small, poorly fitted or top-dose-only effect, or effect the other way, or a change in a side signal; inactive means no such curve, though single readings can be large or run the other way; the % refers to the polarisation
Target sequence (Q13526 whole entry, looked up): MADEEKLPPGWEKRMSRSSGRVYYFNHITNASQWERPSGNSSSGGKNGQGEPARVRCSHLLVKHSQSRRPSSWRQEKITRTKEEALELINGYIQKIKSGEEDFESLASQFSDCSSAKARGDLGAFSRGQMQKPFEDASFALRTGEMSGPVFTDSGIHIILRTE
Tb PGK inh – blocks T. brucei phosphoglycerate kinase; P07378; PGK/GAPDH coupled, Kinase-Glo luminescence, 60 min; Potency, µM (titrated, usually from 57.5 µM), hits mostly inhibitors; hit rate 0.043% among 380,000; AID 602233; further: nearly all actives have a fitted effect of over 60% in size
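Recombinant glycosomal PGK reaction used 1,3-bisphosphoglycerate generated in-well by GAPDH (100nM final) in 100mM TEA pH 7.6, 5mM MgCl2, 0.01% Tween-20. After 60 minutes at room temperature, ATP was read by Kinase-Glo Plus luminescence end-point.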
Tb PFK KinaseGlo – inhibits T. brucei PFK measured by ATP depletion; Potency, µM (highest dose often 57.5 µM); shares compounds with Tb PFK inh-1; hit rate 47% among 1,100; Tb PFK enzyme, ATP depletion, Kinase-Glo Plus luminescence; calls by dose curve; further: nearly all actives have a fitted effect of over 60% in size
Tb PFK inh-2 – T. brucei PFK enzyme inhibition, hit validation. shares compounds with Tb PFK inh-1. purified T. brucei PFK, ADP-Glo luminescence, 45 min. Potency, µM (titrated, usually from 57.5 µM), actives largely listed as inhibitors. hit rate 41% among 1,100. AID 504637; further: nearly all actives have a fitted effect of over 60% in size
Hits are given with their value; 0 = inactive; ? = inconclusive; - = not tested or not shown; ! = repeats disagree. Most compounds without a hit are left out; they make up all but 1.1% or so of the library. Unless noted, the call rests on the fitted dose curve; in most records, active means well fitted curve in the direction sought with a large enough effect; inconclusive means small, poorly fitted or top-dose-only effect, or another doubt; inactive means no such curve, though single readings can be large; an effect the other way counts as inactive or inconclusive.

SMILES	Tb PFK inh-1	VDR inh	GLS inhibitor	Pin1 inhibitor	Tb PGK inh	Tb PFK KinaseGlo	Tb PFK inh-2
COc1ccccc1OCC(=O)N1CCN(Cc2ccc3c(c2)OCO3)CC1	0	0	0	0	0	-	-
CCCC[C@@H](C)[C@@H](OC(=O)C[C@@H](CC(=O)O)C(=O)O)[C@H](C[C@@H](C)CCCCCC[C@@H](O)C[C@H](O)[C@H](C)N)OC(=O)C[C@@H](CC(=O)O)C(=O)O	-	0	-	-	-	-	-
O=C(Nc1ccccc1)N1CC2(CCN(C(=O)Oc3ccccc3)CC2)C1	-	0	-	-	-	-	-
COC(=O)c1ccc(NC(=O)NC(=O)Oc2ccccc2)cc1	0	?	0	0	0	-	-
COc1ccc(C[C@H]2NC[C@H](O)[C@@H]2OC(C)=O)cc1	-	35µM	-	-	-	-	-
C[C@]12CC[C@@H](O)CC1=CCC1C2CC[C@@]2(C)C1CC[C@@H]2O (stereo not given in full)	-	-	0	-	0	-	-
COc1cc(C(=S)N2CCN(c3ccccc3Cl)CC2)cc(O)c1O	?	?	0	?	0	?	?
O=C(N/N=C\C=C\c1ccc2c(c1)OCO2)C1COc2ccccc2O1 (stereo not given)	27µM	0	0	0	-	17µM	21µM
c1ccc([Se]c2c(-c3ccccc3)[se]c3ccccc23)cc1	-	63µM	-	-	-	-	-
C[C@H](NC(N)=O)C(=O)Nc1ccc(N2CCOCC2)c(S(=O)(=O)Nc2ccc(Cl)cc2)c1	?	?	0	0	0	4.26µM	10.7µM
CCC(=O)N1CC(=O)Nc2ccc(C)cc2C1c1ccc(F)cc1 (stereo not given)	-	0	0	0	0	-	-
O=C(Nc1cnn(Cc2ccc(Cl)c(Cl)c2)c1)C12CC3CC(CC(C3)C1)C2	?	0	0	0	0	?	?
O=C(COC(=O)c1cc2c(s1)CCC2)Nc1ccc(F)cc1	10.7µM	0	0	?	?	?	?
O=C1CC(c2ccc(O)c(O)c2)Oc2c1ccc(O)c2O (stereo not given)	?	0	0	?	?	1.9µM	2.13µM
S=C(S)N1CCNCC1	-	?	0	-	-	-	-
COc1cc(/C=C2/SC(=S)N(Cc3ccccc3)C2=O)ccc1OCC(=O)O	0	89µM	0	0	0	-	-
O=C(Cc1ccc(Cl)cc1)Nc1ccc(S(=O)(=O)Nc2ncccn2)cc1	21µM	0	0	0	0	11µM	19µM
O=C(O)CCc1nn2cc(-c3ccccc3)nc2[nH]c1=O	?	0	0	0	0	0	0
Cc1[nH]c2ccccc2c1CN(C)C	-	0	-	-	-	-	-
S=c1[nH]nc(-c2ccco2)n1-c1cccc2ccccc12	0	0	0	?	0	-	-
Cc1ccc(OCC(=O)N2CCN(Cc3ccc([N+](=O)[O-])cc3)CC2)cc1	0	0	0	0	0	-	-
COc1ccc(C2CN(C)CC2C(=O)c2ccc(F)cc2)cc1Cl (stereo not given)	0	0	0	0	0	-	-
Cc1cc(OC(F)F)ccc1NC(=O)Nc1ccc([N+](=O)[O-])cc1	?	0	0	0	0	?	?
CCN1C[C@]2(C)CC[C@H](OC)[C@]34C5C[C@@H]6CC[C@@](O)(C5C(=O)O6)C(C13)[C@@H](OC(=O)c1ccccc1)C24	-	0	-	-	-	-	-
Oc1ccc(/C=N/Nc2nccnc2Cl)cc1	?	0	0	0	11µM	0	19µM
SMILES	Tb PFK inh-1	VDR inh	GLS inhibitor	Pin1 inhibitor	Tb PGK inh	Tb PFK KinaseGlo	Tb PFK inh-2
O=C(CCNc1ccc(Cl)c(C(F)(F)F)c1)c1ccco1	?	0	0	0	0	?	?
Cc1ccc(S(=O)(=O)Nc2cc(C(=O)N3CCC4(CC3)OCCO4)ccc2N2CCCCC2)cc1	0	?	0	0	0	-	-
O=C1CCCC2C3CC(CN12)C1CCCCN1C3 (stereo not given)	-	0	-	-	-	-	-
O=Cc1ccc(O)c(O)c1	0	0	?	0	0	-	-
O=C(CCl)Nc1nccs1	0	0	0	0	0	-	-
C[C@@H]1CN([C@@H](C)CO)C(=O)CCCn2nncc2CO[C@@H]1CN(C)C(=O)Oc1cccc2ccccc12	-	-	0	-	0	-	-
CC(=O)N(C)Cc1ccc(C(=O)CCl)cc1	?	0	0	0	0	2.39µM	3.01µM
O=C(Nc1cccc(Br)c1)c1c(O)c2c(n(Cc3ccccc3)c1=O)CCCC2	0	0	0	0	0	-	-
Oc1ccc(/C=N/N=C/c2ccc(O)c(O)c2)cc1O	2.7µM	0	?	0	?	?	?
Cc1ccc(Cn2cccc(C(=O)Nc3nnc(C)s3)c2=O)cc1	-	0	?	0	0	-	-
CSc1ccc(NC(=O)Nc2ccc(C(=O)NCC(=O)O)cc2)cc1	13µM	0	?	0	?	8.5µM	?
COc1cc(C2c3cc4c(cc3C(O)C3COC(=O)C23)OCO4)cc(OC)c1O (stereo not given)	-	0	-	-	-	-	-
CC1C=CC(C)C(C(=O)O)C1C(=O)O (stereo not given)	?	0	0	?	?	?	?
N#Cc1sc(NCc2ccccn2)nc1Cl	?	0	0	0	0	?	?
NC(Cc1ccccc1Cl)c1nn[nH]n1 (stereo not given)	-	-	0	-	0	-	-
CC(=O)c1cc(Cc2csc(C(C)=O)c2)cs1	26.9µM	0	0	0	0	13.5µM	30.1µM
Ic1c(C2=CCCCC2)[se]c2ccccc12	-	0	-	-	-	-	-
Cc1ccc([N+](=O)[O-])cc1NC(=O)Nc1ccc(S(N)(=O)=O)cc1	12µM	0	0	?	0	13.5µM	26.9µM
CNC(=O)OCC[N+](C)(C)C	-	0	0	-	-	-	-
O=C(NCCCN1CCCC1=O)c1cc(NS(=O)(=O)c2ccc(F)cc2)cc(NS(=O)(=O)c2ccc(F)cc2)c1	8.49µM	0	0	0	0	3.79µM	6.75µM
C[C@@H]1CCC2[C@@H](C)C(=O)O[C@@H]3OC4(C)CCC1[C@@]23OO4 (stereo not given in full)	0	0	0	0	0	-	-
O=C(Cc1ccc(Br)cc1)N1CCN(Cc2ccccc2)CC1	0	?	0	0	0	-	-
COc1ccc2c(CC(=O)OCC(=O)Nc3cccc(C)c3)coc2c1	?	0	0	0	0	?	?
CCC(Oc1ccc(Cl)cc1)C(=O)OC1CC2CCC(C1)N2C (stereo not given)	-	0	-	-	-	-	-
